Experimental data taken from publication PMC5540273 (PLoS ONE, 2017).

Legend:
PYK2 = tested on: T1, PYK2
T1 construct: gene PTK2B
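Also: kd values determined as follow-up on hits from a single-replicate KINOMEscan panel screen.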

CN1C(=O)C(Nc2ccc(Cl)c(C(=O)O)c2)=C(c2ccc(Cl)cc2)C1=O [SB-404290]
Kd (PKN1): > 10000 nM

COc1cc2ncn(-c3cc(OCC4CCCO4)c(C(N)=O)s3)c2cc1OC (stereo not shown) [GSK204607]
Kd (PLK1): 13 nM
Kd (PLK2): 4.4 nM
Kd (PLK3): 40 nM
Kd (PRKCI): > 10000 nM

CC(C)(C)c1ccc(C(=O)Nc2cn3cc(Cl)ccc3n2)cc1
Kd (PRKCI): > 10000 nM
Kd (PYK2): > 10000 nM

O=S(=O)(c1ccc(-c2ccnc3[nH]ccc23)cc1)N1CCCC1 [GSK846226]
Kd (RIOK1): 610 nM

Cc1nnc(-c2ccc3occ(-c4ccc(S(C)=O)cc4)c3c2)[nH]1 (stereo not shown)
Kd (RIPK1): > 10000 nM

Cl.NC(=O)c1cccc(Nc2nccc(Nc3ccc(Oc4cccc(Cl)c4)c(Cl)c3)n2)c1 [GW659008]
Kd (RIPK2): 44 nM

Cn1cncc1-c1ccc2ncnc(Nc3ccc(OCc4ccccc4)cc3)c2c1 [GW320571]
Kd (RIPK2): 91 nM

Cc1cc(N2Cc3ccccc3C2)nc(Nc2ccc(S(=O)(=O)N3CCOCC3)cc2)n1.Cl [GSK1669917]
Kd (RIPK4): > 10000 nM

CS(=O)(=O)c1ccc(-c2nc3n(c2-c2ccncc2)CCC3)cc1 [SKF-105942]
Kd (RIPK4): > 10000 nM
